Measurements taken from PubChem BioAssay AID720597 (Broad Institute, 2013).
Potency and affinity values are given separately.

target: NAD-dependent protein deacylase sirtuin-5, mitochondrial (Homo sapiens) (UniProt Q9NXA8); test: SIRT5 deacylase inhibitors, dose response, biochemical, fluorescence imaging, cherry-pick, set 6 (AID 720597); conditions: Purified SirT5, succinyl-peptide-AMC/trypsin fluorescence; series mostly up to 15 µM; activity change, negative = inhibition: at the top concentration;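 further: lower AMC signal can also come from blocking the trypsin step; 0% = median of neutral control wells and -100% = median of positive control wells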
Sequence (Q9NXA8 whole entry, looked up): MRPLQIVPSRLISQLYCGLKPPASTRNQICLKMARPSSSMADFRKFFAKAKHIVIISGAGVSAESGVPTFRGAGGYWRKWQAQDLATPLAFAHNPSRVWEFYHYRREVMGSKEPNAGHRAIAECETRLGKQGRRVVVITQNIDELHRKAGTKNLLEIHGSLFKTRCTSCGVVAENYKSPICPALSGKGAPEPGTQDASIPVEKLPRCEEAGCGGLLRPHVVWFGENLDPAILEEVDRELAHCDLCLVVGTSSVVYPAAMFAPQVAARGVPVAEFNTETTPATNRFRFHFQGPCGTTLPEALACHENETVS

Activity change, negative = inhibition, inactive:
C[C@H]1CN([C@@H](C)CO)C(=O)Cc2cc(NC(=O)CCCCCC(=O)Nc3ccccc3N)ccc2O[C@H]1CN(C)Cc1ccc(Oc2ccccc2)cc1 -12%
COc1ccc(S(=O)(=O)N(C)C[C@H]2Oc3ccc(NC(=O)NC4CCCCC4)cc3C(=O)N([C@H](C)CO)C[C@@H]2C)cc1 1.57%
O=S(=O)(c1ccc(F)cc1)N1CCCCN2[C@@H](CO)[C@H](c3ccc(C#CC4CCCC4)cc3)[C@@H]2C1 -0.632%
COc1ccc([Si](C)(C)[C@H]2[C@H](CCn3cc([C@H](O)c4ccccc4)nn3)O[C@@]3(C(=O)N(Cc4cccc(N5CCOC5=O)c4)c4ccccc43)[C@@H]2C)cc1 -6.17%
COc1ccccc1NC(=O)N1CC(=O)N2[C@H](CO)[C@@H](c3ccc(C#CC4CC4)cc3)[C@H]2C1 -19.2%
Cn1cnc(CCNC(=O)C[C@@H]2CC[C@@H]3[C@H](COC[C@H](O)CN3C(=O)C3CCCC3)O2)c1 -18.6%
CCS(=O)(=O)N1CC2(C1)CN(S(=O)(=O)c1cn(C)cn1)[C@@H](CO)c1[nH]c3cc(OC)ccc3c12 19.2%
CCC(=O)N1CC2(C1)[C@H](c1ccccc1)[C@H](CO)N2Cc1ccccc1OC -0.469%
COc1ccc(NC(=O)N(C)C[C@H]2Oc3ccc(NS(=O)(=O)c4ccc(OC)cc4)cc3CC(=O)N([C@H](C)CO)C[C@H]2C)cc1 19.2% [at 16 µM]
COc1ccccc1S(=O)(=O)N(C)C[C@@H]1Oc2cc(C#CCC(C)C)ccc2S(=O)(=O)N([C@@H](C)CO)C[C@@H]1C 10%
O=C(C[C@H]1CC[C@H]2[C@@H](COC[C@@H](O)CN2C(=O)c2ccncc2)O1)Nc1ccc(-c2ccccc2)cc1 -9.41%
C[C@H]1CN([C@@H](C)CO)C(=O)c2cc(C#CCN(C)C)cnc2O[C@@H]1CN(C)Cc1ccncc1 -24.8%
C[C@H]1CN([C@@H](C)CO)C(=O)c2cc(NS(=O)(=O)c3ccccc3)ccc2O[C@@H]1CN(C)Cc1ccc(C(=O)Nc2ccccc2N)cc1 -9.69% [at 12 µM]
COc1cccc(S(=O)(=O)N(C)C[C@H]2Oc3cc(C4=CCCCC4)ccc3S(=O)(=O)N([C@H](C)CO)C[C@H]2C)c1 -17.3%
CC(C)CN(C[C@H]1N[C@H](CO)[C@@H]1c1ccccc1)C(=O)C1CCCCC1 39.5%
C[C@@H]1CN([C@H](C)CO)C(=O)c2cc(N(C)C)ccc2O[C@H]1CN(C)C(=O)Nc1ccc(F)cc1 -7.29%
C[C@H]1CCCCO[C@H](CN(C)S(=O)(=O)c2ccc(Cl)cc2)[C@@H](C)CN([C@@H](C)CO)C(=O)c2cc(NS(=O)(=O)c3ccc(F)cc3)ccc2O1 -3.99%
CCC(=O)N(C)C[C@@H]1Oc2ncc(-c3ccc(F)cc3)cc2C(=O)N([C@@H](C)CO)C[C@@H]1C -14.1%
COc1cccc(S(=O)(=O)N(C)C[C@H]2Oc3cc(C4=CCCC4)ccc3S(=O)(=O)N([C@H](C)CO)C[C@H]2C)c1 -11.6%
CC(C)CC#Cc1cnc2c(c1)C(=O)N([C@H](C)CO)C[C@H](C)[C@H](CN(C)CC1CCOCC1)O2 -7.96%
COCC#Cc1ccc2c(c1)O[C@@H](CN(C)CC1CCCC1)[C@H](C)CN([C@@H](C)CO)S2(=O)=O 15.1%
COc1ccc(S(=O)(=O)Nc2ccc3c(c2)C(=O)N([C@@H](C)CO)C[C@H](C)[C@@H](CN(C)Cc2ccc(Oc4ccccc4)cc2)O3)cc1 13.7%
COc1cccc(S(=O)(=O)N(C)C[C@@H]2Oc3cc(C4=CCCCC4)ccc3S(=O)(=O)N([C@@H](C)CO)C[C@@H]2C)c1 -2.52%
C[C@@H]1CN([C@H](C)CO)C(=O)c2cc(NC(=O)NC3CCCCC3)ccc2O[C@@H](C)CCCCO[C@@H]1CN(C)Cc1ccc(Cl)c(Cl)c1 3.17%
C[C@H](CO)N1C[C@H](C)[C@@H](CN(C)S(=O)(=O)c2cccc(F)c2)Oc2ncc(C#CC3CCCCC3)cc2C1=O 6.48%
COc1ccc(NC(=O)Nc2ccc3c(c2)C(=O)N([C@H](C)CO)C[C@H](C)[C@@H](CN(C)S(=O)(=O)c2cccs2)OCCCC[C@@H](C)O3)cc1 -4.68%
C[C@H](CO)N1C[C@H](C)[C@H](CN(C)C(=O)NC2CCCCC2)Oc2cc(/C=C/c3ccccc3)ccc2S1(=O)=O 16.9%
C[C@H](CO)N1C[C@H](C)[C@@H](CN(C)Cc2ccc(Cl)c(Cl)c2)Oc2c(NC(=O)c3ccc(-c4nccs4)cc3)cccc2C1=O -6.33% [at 3.8 µM]
C[C@H]1CCCCO[C@@H](CN(C)C(=O)Nc2ccc(C(F)(F)F)cc2)[C@@H](C)CN([C@@H](C)CO)C(=O)c2cc(NS(=O)(=O)c3ccc(Cl)cc3)ccc2O1 18%
